High-throughput results from PubChem BioAssay.
CHT PAM: allosterically activates the human high affinity choline transporter. Q9GZV3. CHT-expressing cells, membrane potential dye, choline EC20; hits give high values; LV-AA mutant CHT in HEK293 cells. B-score at 10 µM. hit rate 0.49% among 310,000. AID 488977;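 active = initial fluorescence not abnormally high and integrated response B-score, plate-corrected, over 3 SD above library mean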
ANO1 block: inhibitors of mouse TMEM16A calcium-activated chloride channel | Q8BHY3 | HEK293 TMEM16A/YFP iodide influx fluorescence, ionomycin | normalized B-score (activity score, 25-100; higher = stronger inhibition) at 10 µM | hit rate 1.2% among 310,000;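 active = ratio plate-corrected score three or more library SD toward inhibition, starting fluorescence score within five deviations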;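 note: score derived from kinetic fluorescence span divided by baseline fluorescence per well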
Target sequence (Q8BHY3 whole entry, looked up): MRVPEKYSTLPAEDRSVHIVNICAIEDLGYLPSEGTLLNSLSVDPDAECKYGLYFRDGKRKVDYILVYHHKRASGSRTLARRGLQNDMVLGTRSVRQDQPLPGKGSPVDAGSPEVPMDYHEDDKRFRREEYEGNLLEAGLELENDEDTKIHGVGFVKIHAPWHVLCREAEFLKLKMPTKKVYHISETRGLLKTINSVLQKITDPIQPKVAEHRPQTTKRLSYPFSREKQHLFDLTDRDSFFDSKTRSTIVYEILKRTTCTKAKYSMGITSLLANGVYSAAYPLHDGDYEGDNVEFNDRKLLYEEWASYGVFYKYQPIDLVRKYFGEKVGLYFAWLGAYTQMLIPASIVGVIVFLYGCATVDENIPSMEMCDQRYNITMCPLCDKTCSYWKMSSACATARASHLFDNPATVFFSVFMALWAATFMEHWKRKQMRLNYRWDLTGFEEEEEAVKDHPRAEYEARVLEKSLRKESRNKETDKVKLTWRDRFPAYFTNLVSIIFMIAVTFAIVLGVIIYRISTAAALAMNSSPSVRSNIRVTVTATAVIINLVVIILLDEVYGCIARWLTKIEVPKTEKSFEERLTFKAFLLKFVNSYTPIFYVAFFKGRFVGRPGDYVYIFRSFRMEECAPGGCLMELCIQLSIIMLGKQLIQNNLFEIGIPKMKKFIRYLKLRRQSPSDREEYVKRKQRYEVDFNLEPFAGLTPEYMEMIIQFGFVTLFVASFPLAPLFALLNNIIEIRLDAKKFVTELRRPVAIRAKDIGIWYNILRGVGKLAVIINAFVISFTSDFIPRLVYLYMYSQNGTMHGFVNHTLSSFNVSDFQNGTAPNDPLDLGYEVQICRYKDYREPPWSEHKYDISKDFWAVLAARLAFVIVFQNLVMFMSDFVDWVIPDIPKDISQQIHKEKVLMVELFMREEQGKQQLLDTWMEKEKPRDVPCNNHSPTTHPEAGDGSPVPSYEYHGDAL
TMEM16A act: mouse TMEM16A channel activation, primary screen; Q8BHY3; HEK293 TMEM16A/YFP-H148Q/I152L, iodide quench fluorescence; hits give low values; B-score at 10 µM; hit rate 0.3% among 340,000;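 active = fluorescence-ratio B-score plate-corrected deviation score at least 3 library SD below zero, with starting fluorescence score within 5 deviations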;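 note: channel opened by trigger with iodide after compound preincubation; score built on the fluorescence ratio of max minus min over baseline; more negative score means more quench and so TMEM16A activation or potentiation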
CHT block: inhibitors of human choline transporter CHT. Q9GZV3. AID 488975. B-score at 10 µM. hit rate 0.86% among 310,000. CHT-expressing cells, membrane potential dye, choline response; hits give low values;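 active = B-score over 3 SD under the library average, and starting fluorescence ratio not unusually high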;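 note: choline stimulus applied at its EC90 after an EC20 pre-addition; B-score computed on integrated fluorescence ratio after choline addition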
TMEM16A reconf: reconfirmed blocker of mouse TMEM16A calcium-activated chloride channel; shares compounds with ANO1 block; HEK293 TMEM16A/YFP-H148Q, iodide quench fluorescence; ionomycin added to raise cell calcium; inhibition, % at 10 µM; hit rate 39% among 2,300;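 active = mean duplicate percent inhibition, scaled so buffer wells are 0 and the reference blocker 100, over three buffer SD above buffer mean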
TMEM16A Ca cntr: calcium mobilization counter-screen hit for TMEM16A inhibitor series | shares compounds with ANO1 block | calcium response (% of ionomycin), % at 10 µM | TMEM16A/YFP HEK293, Fluo4 calcium mobilization | hit rate 2% among 2,300 | AID 652231;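 active = duplicate-averaged calcium signal over 20% of the ionomycin maximum, relative to buffer baseline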;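 note: each well's signal is peak minus trough fluorescence divided by its pre-addition baseline; 0% = buffer wells and 100% = ionomycin wells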
Parental YFP cnt: counter-screen for TMEM16A inhibitors: effect in parental YFP-HEK293 cells; shares compounds with ANO1 block; iodide YFP quench, ionomycin; YFP ratio F(max-min)/F0 at 10 µM; 2,300 tested, under 10 active;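 active = yellow fluorescent protein signal ratio exceeding the buffer control mean by over 5 SD of those controls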;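 note: ratio is mean of duplicate wells from kinetic YFP trace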
ClC-1 rat inh: blocks the rat ClC-1 voltage-dependent chloride channel; ratio percent, % at 10 µM; CHO ClC-1-YFP, iodide influx fluorescence quench; iodide control reads 0, buffer control 100; shares compounds with ANO1 block; AID 652236; 2,300 tested, under 10 active;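 active = duplicate-mean ratio percent above the mean of iodide-only control wells, which defines zero, plus 5 of their SD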;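 note: higher percent means stronger block of ClC-1 iodide influx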
* = called active by the depositor; i = inactive; . = no result shown; ! = not confirmed by another sample. Compounds with a hit are over-represented: about 2.3% of the library has one in this group of screens.

SMILES | CHT PAM | ANO1 block | TMEM16A act | CHT block | TMEM16A reconf | TMEM16A Ca cntr | Parental YFP cnt | ClC-1 rat inh
OC[C@H]1O[C@H](OC[C@H]2O[C@H](OC[C@H]3O[C@H](O[C@]4(CO)O[C@H](CO)[C@@H](O)[C@@H]4O)[C@H](O)[C@@H](O)[C@@H]3O)[C@H](O)[C@@H](O)[C@H]2O)[C@H](O)[C@@H](O)[C@H]1O | i | i | i | i | . | . | . | .
Nc1c(C(=O)NCCc2ccccc2)nnn1Cc1ccccc1 | i | i | i | i | i | i | -0.8 | -4
COc1ccc(C(=O)N/N=C/c2ccc(N(C)c3ccccc3)cc2)cc1 | i | 25* | i | i | i | i | -1.1 | 2
Cc1c2ccccc2nc2ccccc12 | i | i | i | i | . | . | . | .
Cc1ccc(NC(=O)c2ccc(CN3CCc4ccccc4C3)cc2)cc1 | i | 25* | i | i | i | i | -0.89 | 0
Cn1c(CCN2CCCCC2)nc2cc(NC(=O)COc3ccc(Cl)cc3)ccc21 | i | i | i | i | . | . | . | .
COc1ccc(NC(=O)c2ccc3nccnc3c2)cc1 | i | 100* | i | i | i | i | -1.1 | -5
COc1ccc(Cl)cc1C(=O)CSc1nnnn1C1CCCCC1 | i | 100* | i | i | i | i | -1.1 | -9
O=C(N[C@@H](Cc1c[nH]c2ccccc12)C(=O)O)c1ccc(Cl)cc1 | i | i | i | i | . | . | . | .
C=C(C)CNC(=S)Nc1sc2c(c1C(=O)OCC)CC(C)(C)OC2 | i | i | i | i | . | . | . | .
O=C(CSc1nc2ccc([N+](=O)[O-])cc2[nH]1)NC1CCCCC1 | i | 25* | i | i | i | i | -0.98 | -8
Cc1cc(NS(=O)(=O)c2ccc(NC(=O)c3ccc([N+](=O)[O-])c(Cl)c3)cc2)no1 | i | i | i | i | . | . | . | .
CC(C)OCCCn1c(=NC(=O)c2ccncc2)c(C#N)cc2c(=O)n3ccccc3nc21 | i | 25* | i | i | i | 28%* | -1.1 | -14
O=C(c1ccco1)N1CCCC(c2nc(-c3ccc(S(=O)(=O)NCc4ccccc4)cc3)no2)C1 (stereo unspecified) | i | 25* | i | i | 44%* | i | -1 | -16
CCCN(CC(=O)Nc1cc(Cl)ccc1Cl)C(=O)/C=C/c1cc(OC)ccc1OC | . | . | i | . | . | . | . | .
O=C(CC1C(=O)NCCN1Cc1ccc(F)cc1)NCCCn1cccn1 (stereo unspecified) | i | i | i | i | . | . | . | .
Cc1cc(C)c(S(=O)(=O)NCc2ccccn2)cc1C | i | i | i | i | . | . | . | .
CC(C)N(C)S(=O)(=O)c1ccc(NC(=O)C2=COCCO2)cc1 | . | . | i | . | . | . | . | .
CC(C)(C)c1ccc(C(=O)Nc2cccc3ncccc23)cc1 | i | i | i | i | 30%* | i | -1.4 | -14
COc1cc(/C=C2/C(=N)N3C(=NC2=O)SN=C3S(C)(=O)=O)ccc1OS(=O)(=O)c1ccc(C)cc1 | i | i | i | i | . | . | . | .
O=C(NCCN1CCCCC1)Nc1ccc(F)cc1F | i | i | i | i | . | . | . | .
CC(C)(C)NC1=CC(=O)OC12CCCCC2 | i | i | i | i | i | i | -0.9 | 0
CN(C)CCn1c(NCc2ccc3c(c2)OCO3)nc2ccccc21 | i | i | i | i | . | . | . | .
COc1cc2nc(N3CCNCC3)nc(N)c2cc1OC | i | 100* | i | -8.3* | i | i | -0.73 | -4
CCn1cc(/C=C(\NC(=O)c2ccccc2OC)C(=O)N2CCN(C)CC2)c2ccccc21 | i | i | i | i | . | . | . | .
SMILES | CHT PAM | ANO1 block | TMEM16A act | CHT block | TMEM16A reconf | TMEM16A Ca cntr | Parental YFP cnt | ClC-1 rat inh
Cc1ncsc1CCSc1nc2ccccc2c(=O)n1C | i | i | i | i | . | . | . | .
Cc1cc(Cl)ccc1OCC(=O)NCc1ccncc1 | i | i | i | i | . | . | . | .
Cc1cc(N2CCCCC2)nc(N2CCOCC2)n1 | i | i | i | i | . | . | . | .
CN1/C(=C\C(=O)COC(=O)c2ccc(O)c(O)c2)C(C)(C)c2ccccc21 | i | 100* | . | i | 70%* | i | -0.72 | -19
Cc1cc(C(=O)CSc2ccc(F)cc2)cc(C)c1OC(=S)N(C)C | i | 100* | i | i | i | i | -1.4 | -8
O=C(Nc1ccncc1)c1cc(S(=O)(=O)N2CCN(c3ccccc3)CC2)ccc1Cl | i | i | i | i | . | . | . | .
COc1ccccc1-c1noc(CCC(=O)Nc2cccc(C(F)(F)F)c2)n1 | i | 100* | i | i | i | i | -1.3 | -2
Cc1ccc2nc(C)cc(C(=O)N3CCCC(N4CCN(c5ccccc5C)CC4)C3)c2c1 (stereo unspecified) | i | i | i | i | . | . | . | .
CC(=O)Nc1ccc(OC(F)(F)C(F)C(F)(F)F)c(NC(C)=O)c1 (stereo unspecified) | i | 100* | i | i | i | i | -1.2 | -6
Cc1nc2ccccc2n1Cc1ccc(Cl)cc1 | i | 25* | i | i | 42%* | i | -1.1 | -26
CCN(CC)c1ccc(/C=C2/C(=O)ON=C2C)cc1 | i | i | i | i | . | . | . | .
CCN(CC(=O)Nc1ccccc1C(F)(F)F)C(=O)CCSc1ccc(F)cc1 | i | i | i | i | . | . | . | .
O=C(c1cc(COc2ccc3ncccc3c2)on1)N1CCCC1 | i | 25* | i | i | 26%* | i | -1.1 | -26
COc1ccc(N(C)C(=O)c2cc3c(s2)-c2ccc(Cl)cc2S(=O)(=O)C3)c(OC)c1 | i | 25* | i | i | 26%* | i | -0.81 | -8
Oc1ccccc1/C=N/NC(=S)NCCc1ccccc1 | i | i | i | i | . | . | . | .
CC(C)CN1C(=O)c2ccc(C(=O)Nc3ccncc3)cc2C1=O | i | 25* | i | i | 27%* | i | -0.99 | -18
COCCC1CCCCN1C(=O)c1cc(COc2cccc(C(C)=O)c2)on1 (stereo unspecified) | i | i | i | i | . | . | . | .
